Assay results from PubChem BioAssay (Tox21).
The source made the active and inactive calls. Calls come from the whole dose curve; as a rule, active = well fitted cell-killing curve with a large enough effect in the repeat runs; inconclusive = weak or mixed curves, or effect the other way; inactive = flat fitted curve, though single readings scatter.

Assay: qHTS assay to identify small molecule HDAC inhibitors - cell viability counter screen (AID 1259365); note: nearly all actives have a fitted effect of over 50% in size
Settings: HCT-116 viability, CellTiter-Glo ATP luminescence, 2 h; series mostly up to 92.4 µM; activity change, negative = cytotoxicity: at the top concentration
Procedure, shortened: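 After overnight seeding at 1,500 cells per well, wild-type HCT-116 cultures took up compounds in DMSO for 2hr at 37 C. Viable cell content came from luminescence with CellTiter-Glo.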
% is set by controls: 0 for no effect and ±100 for the full control effect.

| Structure (SMILES) | activity change, negative = cytotoxicity |
| --- | --- |
| O=c1[nH]c2ccc(Cl)cc2o1 | 2.69% (inactive) |
| Cc1ccc(C(C)(C)O)cc1 | 2.51% (inactive) |
| CCCC(=O)C(=O)O | 1.55% (inactive) |
| CC(C)=CCC1C(=O)N(c2ccccc2)N(c2ccccc2)C1=O | 0.547% [at 42.5 µM] (inactive) |
| CCOC(=O)/C=C/C(=O)OCC | 1.12% (inactive) |
| Cc1ccc(CO)cc1 | 2.82% (inactive) |
| O=C(OC(=O)c1ccccc1)c1ccccc1 | -0.634% (inactive) |
| CC(C)=CCC/C(C)=C/CC/C(C)=C/CCC(=O)OC/C=C(\C)CCC=C(C)C | -2.29% [at 42.5 µM] (inactive) |
| O[C@@H]1CO[C@H]2[C@@H]1OC[C@@H]2O | 1.34% [at 42.5 µM] (inactive) |
| CCCCC(CC)CN (stereo not given) | -0.703% (inactive) |
| COc1cc(C(=O)NCCCCCC(=O)O)cc(OC)c1OC | 0.928% [at 42.5 µM] (inactive) |
| CC(CCC(=O)O)C(=O)O (stereo not given) | -3.64% (inactive) |
| CCC1NC(=O)c2cc(S(N)(=O)=O)c(Cl)cc2N1 (stereo not given) | -1.17% [at 42.5 µM] (inactive) |
| O=C1NCCN1CCO | -0.615% (inactive) |
| C1COC1 | -0.0138% (inactive) |
| CCn1cc(C(=O)O)c(=O)c2cc(F)c(N3CCNCC3)cc21 | -0.414% [at 42.5 µM] (inactive) |
| CO[C@]1(NC(=O)CSC(F)F)C(=O)N2C(C(=O)O)=C(CSc3nnnn3CCO)CO[C@H]21 | -2.84% [at 42.5 µM] (inactive) |
| O=C(O)CCCCCCCCCCCBr | -2.9% (inactive) |
| CCC(=O)OC | 0.223% (inactive) |
| CCC(C)(C)OC | -0.446% (inactive) |

| Structure (SMILES) | activity change, negative = cytotoxicity |
| --- | --- |
| CC(C)=CC(=O)C=C(C)C | 4.81% (inactive) |
| CC(=O)OCC(=O)NCCCOc1cccc(CN2CCCCC2)c1 | 0.537% [at 42.5 µM] (inactive) |
| CCCCCCCCCI | 0.127% (inactive) |
| CCc1ccccc1 | 1.49% (inactive) |
| Cc1ccccc1S | 7.57% [at 42.5 µM] (inactive) |
| Cc1cscn1 | 1.55% (inactive) |
| N#CCc1ccc(Cl)cc1Cl | -0.598% (inactive) |
| CCCCCC[C@@H](O)C/C=C\CCCCCCCC(=O)O | 0.239% (inactive) |
| Cc1cc(C)c(N)cc1C | -0.694% (inactive) |
| C=CC(C)(CCC=C(C)C)OC(=O)CC(C)C (stereo not given) | -12.6% (inactive) |
| O=C(/C=C/c1ccccc1)OCCc1ccccc1 | -3.21% (inactive) |
| CCCCCCCCC(CCCCCC)C(=O)O (stereo not given) | -1.23% (inactive) |
| Cc1ccco1 | -0.748% (inactive) |
| C[C@H]1c2cccc(O)c2C(O)=C2C(=O)[C@]3(O)C(O)=C(C(N)=O)C(=O)[C@@H](N(C)C)[C@@H]3[C@@H](O)[C@@H]21 | 4.32% [at 42.5 µM] (inactive) |
| CC1(C)[C@H](C(=O)O)N2C(=O)C[C@H]2S1(=O)=O | 2.42% [at 42.5 µM] (inactive) |
| CO/N=C(/C(=O)N[C@@H]1C(=O)N2C(C(=O)O)=C(COC(N)=O)CS[C@H]12)c1ccco1 | -0.991% (inactive) |
| C=CC(=O)[O-].C=CC(=O)[O-].[Zn+2] | 0.671% (inactive) |
| O=C1c2ccccc2C(=O)C1c1ccc(Br)cc1 | -12.6% [at 42.5 µM] (inactive) |
| CCC(OCCCOC)OC(C)=O (stereo not given) | -1.36% (inactive) |
| COC(=O)CS | 0.582% (inactive) |
